This is a sample that favours compounds with a hit; in the whole collection about 19% have one here.
CHX counter: affects cycloheximide protein synthesis inhibition readout, counter-screen; hit rate 12% among 300,000; max response, %; cell reporter, cycloheximide protein synthesis inhibition counterscreen; in the data active means max response mostly above about 13%, no sharp cut-off; inactive means mostly below about 14%; further: read at 38.3 µM for the half of the compounds with a filed dose; 0% is about no effect
Lassa entry inh: blocks Lassa virus binding to or entry into cells | Lassa virus pseudotype entry inhibition, cell reporter | hit rate 1.2% among 300,000 | Potency, µM (highest dose often 37.9 µM), for inactives: at the top dose activity change, negative = inhibition, actives largely listed as inhibitors; calls by dose curve; tested in HEK293 cells; further: potency means the concentration at half of the fitted maximal effect; on the % scale 0 is the no-effect control and ±100 the full control effect; nearly all actives have a fitted effect of over 50% in size
Shiga inhibitor: blocks Shiga toxin action in Vero cells; Vero cells, Shiga toxin protein synthesis inhibition reporter; inhibition, % at 38.7 µM; hit rate 9.2% among 290,000; in the data active means inhibition mostly above about 28%, no sharp cut-off; inactive means mostly below about 43%; further: 0% is about no effect
Pf growth 48h: inhibits P. falciparum growth in the first generation, 48 h | hit rate 5.9% among 310,000 | Potency, µM (highest dose often 28.7 µM), without a hit: at the highest dose activity change, negative = inhibition, usual class: inhibitors | P. falciparum luciferase growth in erythrocytes, 48 h | AID 504832; further: potency means the concentration at half of the fitted maximal effect; on the % scale 0 is the no-effect control and ±100 the full control effect
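Read-out is firefly luciferase luminescence from an integrated reporter in P. falciparum, so falling signal marks reduced parasite growth. Infected erythrocytes were at 2% hematocrit and 0.1% parasitemia (final) in Albumax-supplemented RPMI 1640.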
Marburg entry inh: inhibitors of Marburg virus binding or cell entry; Marburg virus pseudotyped entry inhibition, cell reporter; Potency, µM (series often up to 37.8 µM), for inactives: at the top dose activity change, negative = inhibition, most hits filed as inhibitors; AID 540276; hit rate 1.8% among 300,000; calls by dose curve; tested in HEK293 cells; further: potency means the concentration at half of the fitted maximal effect; on the % scale 0 is the no-effect control and ±100 the full control effect
Pf growth 96h: P. falciparum growth inhibition at 96 hours; P. falciparum luciferase reporter growth, 96 h; Potency, µM (doses to about 28.7 µM), for the others: at the top dose activity change, negative = inhibition, usual class: inhibitors; hit rate 6.9% among 320,000; AID 504834; further: potency means the concentration at half of the fitted maximal effect; on the % scale 0 is the no-effect control and ±100 the full control effect
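Erythrocytes infected with luciferase-expressing P. falciparum were dispensed at 2% hematocrit and 0.05% parasitemia (final), then incubated with compounds 96 hours at 37 C in 5% CO2. Luminescence after detection reagent addition reported growth.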
* = called active by the depositor; ? = inconclusive; . = no result given; [ ] = dose if it differs, or a comment. Unless noted, the call rests on the fitted dose curve; in most records, active means well fitted inhibition curve with a large enough effect; inconclusive means small, poorly fitted or top-dose-only effect, or another doubt; inactive means no such curve, though single readings can be large or run the other way.

SMILES	CHX counter	Lassa entry inh	Shiga inhibitor	Pf growth 48h	Marburg entry inh	Pf growth 96h
COc1cc(-c2nc(-c3ccccc3)c(-c3cc([N+](=O)[O-])ccc3C)[nH]2)cc(OC)c1OC	4	?	-4	2.6µM*	?	?
COc1ccc(C(=O)OCC(=O)NC(=O)NC2CCCC2)c(OC)c1	13	-19%	17	12µM*	?	24%
O=C(NCc1cccnc1)c1ccc(-c2ccccc2[N+](=O)[O-])o1	11	4%	40*	15%	0%	37%
O=C(c1cccnc1)C1Cc2ccccc2C1=O (stereo not drawn)	6	.	-2	?	.	7.4µM*
O=c1c2[nH]c3ccccc3c2nc2n1CCS2	11	2%	23	10%	?	32%
Cc1cc(C(=O)Nc2ccc(Br)cc2F)n(-c2ccccc2)n1	-1	?	16	9%[0.00184 µM]	-9%[46.1 µM]	6%
CCOC(=O)c1ccc(N2C(=O)c3n[nH]c(C)c3C2c2ccc(OC)c(OC)c2)cc1 (stereo not drawn)	4	-9%	-16	?	-20%	9.3µM*
CCC(=O)Nc1cccc(-c2cn3ccccc3n2)c1	18*	19%	45*	146%	?	12µM*
Cc1ccccc1	.	.	.	0%	.	?
CCOC(=O)C1=C(C)Nc2ccccc2N=C1NC(=O)Cc1ccc(Cl)c(Cl)c1	1	-19%	-18	0%	-5%[46.1 µM]	?
Cc1ccsc1-c1nc(-c2ccccc2)c(-c2ccccc2)[nH]1	-2	1%	-5	?	-23%	?
O=P(CO)(Cc1ccccc1)Cc1ccccc1	-3	16%	-6	39%	2%	-22%
Nc1nnc(-c2ccc(Cl)cc2)o1	7	.	36	?	.	56%
COc1ccc(Br)cc1S(=O)(=O)N1CCCc2ccccc21	20*	.	36*	?	.	-22%
COc1ccc(C(=O)Nc2ccc(S(=O)(=O)N3CCCCC3C)cc2)c(OC)c1OC (stereo not drawn)	14	?	25	?	?	24%
O=c1[nH]ncc(N/N=C\c2ccc(O)cc2O)c1Cl	-1	-7%[46.1 µM]	-7	-1%	-2%[46.1 µM]	?
CCOC(=O)c1ccc(NC(=O)c2nc[nH]c2C(=O)NCC(=O)OC(C)(C)C)cc1	4	.	-5	?	.	?
O=C(COc1ccc(F)cc1Cl)Nc1cc(S(=O)(=O)N2CCOCC2)ccc1N1CCCCC1	-2	?	-6	4.1µM*	?	2.1µM*
O=C(Nc1ccc2c(c1)OCCO2)C(=O)NC1CC1	29*	-11%[46.1 µM]	80*	196%	?	5%
COc1ccc2[nH]cc(C(=O)CN3CCCCC3)c2c1	27*	-11%	3	-15%	1%	?
CC(C)c1ccccc1NC(=O)Nc1ccc(F)cc1F	9.9*	?	23	-23%	17%[46.1 µM]	3%
O=C(CSc1ccc2ccccc2c1)NC1CCCc2ccccc21 (stereo not drawn)	-1	-2%	-1	1%	-21%	-23%
COc1ccc(C(=O)Oc2c(CN3CCOCC3)cc(Cl)c3cccnc23)cc1	6	-22%	-16	15µM*	?	.
COC(=O)c1ccc(-c2sc3nc(N4CCOCC4)c4c(c3c2N)CCCC4)o1	2	?	-15	9%	?	9.3µM*
CC(C)C(=O)N1CCN(c2ccccc2NC(=O)Cc2ccc(Cl)cc2)CC1	-4	2%	-15	13µM*	-24%	-3%[5.75 µM]
SMILES	CHX counter	Lassa entry inh	Shiga inhibitor	Pf growth 48h	Marburg entry inh	Pf growth 96h
Cc1cc(C(F)F)n2ncc(C(=O)NC3CCCCCC3)c2n1	1	-19%	0	?	3%	16%
CCOC(=O)c1c2c(n(Cc3ccccc3)c1C)C(=O)C(=O)c1ccccc1-2	.	?	.	.	5.6µM*	.
N#C/C(=C\c1ccc(OCCN2CCOCC2)cc1)C(=O)Nc1ccccc1F	15	15%	-16	3%	11%	108%
O=C(CNC1CCCCC1)Nc1cc(S(=O)(=O)N2CCOCC2)ccc1Cl	-2	.	2	-14%	-4%[46.1 µM]	4%
O=C(O)c1ccc(N2C(=O)c3cccnc3C2=O)cc1	19*	-8%	30	-5%	3%[46.1 µM]	151%
O=C(Nc1cccc(-c2cn3ccccc3n2)c1)C1CC1	35*	17%	46*	40%	1%	31%
Cc1nc2ccccc2c(=O)n1-c1cccc([N+](=O)[O-])c1	0	.	.	32%	.	?
CC(C)Sc1nc2c(c(=O)[nH]c(=O)n2C)n1Cc1ccccc1	1	-19%	-3	-5%	0%	0%
Oc1ccc(Br)cc1/C=N/N1CCN(Cc2cccc3ccccc23)CC1	-1	.	12	?	.	?
CC1CCCN(S(=O)(=O)c2ccc(NC(=O)C3CC(=O)N(c4ccccc4)C3)cc2)C1 (stereo not drawn)	10	.	12	0%	?	9.3µM*
CCCS(=O)(=O)c1nc(S(=O)(=O)c2ccc(C)cc2)c(N2CCC3(CC2)OCCO3)s1	-3	.	6	-16%	.	?
O=C(Cn1c(=O)oc2cc(S(=O)(=O)N3CCCC3)ccc21)NC1CCCCC1	-2	.	-1	38%	.	?
Cc1cc(NC(=O)C(C)C)ncc1NC(=O)c1ccccn1	30*	1%	129*	33%	11%	11%
COc1ccc(-c2cc3ccc(O)c(CN4CCOCC4)c3oc2=O)cc1	.	5%[46.1 µM]	.	.	.	.
COc1ccc(CN(C)CC(=O)NC(=O)NC2CCCCC2)cc1	.	.	.	-27%	.	-25%
COc1cccc2c1cc1c(=O)n(CC(=O)N3CCN(c4cccc(C)c4C)CC3)nc(C)n12	.	0%	.	.	4%[46.1 µM]	.
O=[N+]([O-])c1ccc(N2CCNCC2)cc1Sc1nc2ccccc2[nH]1	5	2%	-12	?	?	?
CN(C)C(Cc1ccccc1)C(=O)c1c[nH]c2ccccc12 (stereo not drawn)	28*	.	63	.	.	?
CCN1C(=O)N(C)[C@@H](c2ccccc2)C(C(=O)OC)=C1C	21*	.	2	?	?	-23%
O=C(N/N=C/c1c(O)n(-c2ccccc2)c(=O)[nH]c1=O)c1ccncc1	8	2%	19	34%	?	45%
c1ccc(-c2nc(N3CCOCC3)c3ccccc3n2)nc1	16	?	-5	7.4µM*	?	?
